The values that follow come from PubChem BioAssay.

Calls of active or inactive are those of the source.

Experiment [1] deals with PRMT1 (protein arginine N-methyltransferase 1). Description: PRMT1 binders on small-molecule microarrays, primary screen, biochemical, small-molecule microarray, 635 nm fluorescence (AID 1088).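 Also: binding of Prmt1 protein to compounds spotted on small-molecule microarray slides.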 As to conditions: small-molecule microarray binding, higher = more signal.
A short description of experiment [2]: yeast growth modulation, basal conditions, primary screen, YJM789 clinical isolate, OD600, 24 h (AID 1089).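 Also: growth of clinical yeast isolate S. cerevisiae YJM 789 seeded 1000 cells per well; test concentration not given here.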 As to conditions: S. cerevisiae YJM789 growth, higher = more signal, called active from +8 up or from −8 down.
Experiment [3] can be described thus: fission yeast growth modulation, primary screen, strain 972, OD600, 24 h, no modulator (AID 1090).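 Also: basal condition with compound alone and no growth modifier present; test concentration not given here.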 Particulars: S. pombe 972 growth, higher = more signal, called active from +8 up or from −8 down.
Experiment [4] is described as follows: S. cerevisiae growth modulation with rapamycin, primary screen, strain BY4716, OD600, 96 h (AID 1091). Also: test concentration not given here. As to conditions: higher = more signal, called active from +8 up or from −8 down.
Experiment [5] deals with Torsin-1A-interacting protein 2 (Homo sapiens) (UniProt Q8NFQ8). As to the kind of experiment: LULL1 binders on small-molecule microarray, primary screen, cell lysate, human LULL1 lysate, 635/667 nm fluorescence (AID 1092).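 Also: probe is lysate of COS7 cells overexpressing human LULL1; score merges per-feature 667 nm fluorescence with signal-to-noise.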 Particulars: hLULL1 lysate binding, 635 nm fluorescence, higher = more signal.
Experiment [6] can be described thus: E. coli growth modulation, two-sided OD650, primary screen, E. coli filamentation project, strain DRC41, 24 h (AID 1093).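 Also: MC1000 strain lacking acrAB efflux and sulA so SOS filamentation is blocked; test concentration not given here.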 As to conditions: OD650, 24 h, higher = more signal, called active from +8 up or from −8 down.
Experiment [7] is described as follows: small-molecule microarray binders of probe aLefty2, primary screen, biochemical, biotinylated probe, 635/667 nm fluorescence (AID 1094).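 Also: score merges spot fluorescence near 667 nm with spot signal-to-noise ratio.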 As to conditions: higher = more signal.
Experiment [8] relates to Noggin (protein binding on small-molecule microarray). As to the kind of experiment: Noggin binders on small-molecule microarray, primary screen, biochemical, 635/667 nm fluorescence (AID 1095).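 Also: score merges 667 nm feature fluorescence with signal to noise over triplicate slides.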 Particulars: 635 nm fluorescence, higher = more signal.
Experiment [9] concerns the target Neurogenic locus notch homolog protein 3 (Homo sapiens) (UniProt Q9UM47). As to the kind of experiment: NOTCH3 binders on small-molecule microarray, primary screen, biochemical, 635/667 nm fluorescence (AID 1096). Particulars: NOTCH3 binding, 635 nm fluorescence, higher = more signal.
The nature of experiment [10]: small-molecule microarray binders of probe aEGFR, primary screen, biochemical, biotinylated probe, 635/667 nm fluorescence (AID 1097).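 Also: probe is a biotinylated anti-EGFR antibody binding compounds printed on slides; score combines fluorescence near 667 nm and signal to noise of each spot.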 Particulars: higher = more signal.
The test system of experiment [11] is Plasmodium falciparum Sir2 (PF13_0152, Sir2A). Description: pfSir2 binders on small-molecule microarrays, primary screen, biochemical, small-molecule microarray, 635 nm fluorescence (AID 1098).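 Also: score merges spot fluorescence intensity with its signal-to-noise ratio.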 Particulars: small-molecule microarray binding, fluorescence 635 nm; higher = more signal.
Experiment [12] can be described thus: small-molecule microarray binders of probe aDKK1, primary screen, biochemical, biotinylated probe, 635/667 nm fluorescence (AID 1099).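 Also: score merges 667nm spot fluorescence with signal to noise across triplicate slides; reference of the scale not given here.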 As to conditions: higher = more signal.
The nature of experiment [13]: small-molecule microarray binders of probe aCHRDL2, primary screen, biochemical, biotinylated probe, 635/667 nm fluorescence (AID 1100). As to conditions: higher = more signal.
A short description of experiment [14]: splicing luciferase reporter signal modulators, primary screen, spliceosome inhibition project, cell-based, HEK293, splice +/- reporter (AID 1101).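 Also: HEK293 cells carrying a splicing-competent luciferase reporter gene; test concentration not given here.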 As to conditions: luminescence, 24 h, higher = more signal, called active from +8 up or from −8 down.
In experiment [15] the target is Fibroblast growth factor 10 (Homo sapiens) (UniProt O15520). Description: FGF10 binders on small-molecule microarrays, primary screen, biochemical, small-molecule microarray, 635 nm fluorescence (AID 1102). Particulars: FGF10 binding, fluorescence 635 nm, higher = more signal.
Experiment [16] relates to glycogen synthase kinase-3 (GSK3A per assay name; protocol says GSK3B). Description: GSK3 binders on small-molecule microarrays, primary screen, biochemical, small-molecule microarray, 635 nm fluorescence, GSK3A (AID 1103). Also: the record names both GSK3A and GSK3B. Particulars: small-molecule microarray binding, fluorescence 635 nm; higher = more signal.
Experiment [17] addresses Epidermal growth factor receptor (Homo sapiens) (UniProt P00533). As to the kind of experiment: EGFR binders on small-molecule microarrays, primary screen, biochemical, small-molecule microarray, 635 nm fluorescence (AID 1104).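 Also: score merges 667 nm emission intensity with spot signal to noise over triplicate slides.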 Particulars: EGFR binding, higher = more signal.
Experiment [18] concerns the target Follistatin-related protein 3 (Homo sapiens) (UniProt O95633). As to the kind of experiment: FSTL3 binders on small-molecule microarrays, primary screen, biochemical, small-molecule microarray, 635 nm fluorescence (AID 1105).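 Also: score merges emission near 667 nm and signal to noise per printed spot across three slides.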 Particulars: FSTL3 binding, higher = more signal.
For experiment [19], the target named is Dickkopf-related protein 1 (Homo sapiens) (UniProt O94907). Description: DKK1 binders on small-molecule microarrays, primary screen, biochemical, small-molecule microarray, 635 nm fluorescence scan (AID 1106).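 Also: score merges emission near 667 nm with signal to noise over three replicate slides.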 As to conditions: DKK1 binding, higher = more signal.
Experiment [20] concerns Inhibin beta A chain (activin A). As to the kind of experiment: INHBA (activin A) binders on microarrays, primary screen, biochemical, small-molecule microarray, 635 nm fluorescence scan (AID 1107).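 Also: mouse activin A protein probed at 4.33 µg/mL on printed slides; score merges bound-protein fluorescence near 667 nm with spot signal-to-noise.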 Particulars: small-molecule microarray binding, higher = more signal.

Epidermal growth factor receptor (Homo sapiens), sequence (P00533 whole entry, looked up): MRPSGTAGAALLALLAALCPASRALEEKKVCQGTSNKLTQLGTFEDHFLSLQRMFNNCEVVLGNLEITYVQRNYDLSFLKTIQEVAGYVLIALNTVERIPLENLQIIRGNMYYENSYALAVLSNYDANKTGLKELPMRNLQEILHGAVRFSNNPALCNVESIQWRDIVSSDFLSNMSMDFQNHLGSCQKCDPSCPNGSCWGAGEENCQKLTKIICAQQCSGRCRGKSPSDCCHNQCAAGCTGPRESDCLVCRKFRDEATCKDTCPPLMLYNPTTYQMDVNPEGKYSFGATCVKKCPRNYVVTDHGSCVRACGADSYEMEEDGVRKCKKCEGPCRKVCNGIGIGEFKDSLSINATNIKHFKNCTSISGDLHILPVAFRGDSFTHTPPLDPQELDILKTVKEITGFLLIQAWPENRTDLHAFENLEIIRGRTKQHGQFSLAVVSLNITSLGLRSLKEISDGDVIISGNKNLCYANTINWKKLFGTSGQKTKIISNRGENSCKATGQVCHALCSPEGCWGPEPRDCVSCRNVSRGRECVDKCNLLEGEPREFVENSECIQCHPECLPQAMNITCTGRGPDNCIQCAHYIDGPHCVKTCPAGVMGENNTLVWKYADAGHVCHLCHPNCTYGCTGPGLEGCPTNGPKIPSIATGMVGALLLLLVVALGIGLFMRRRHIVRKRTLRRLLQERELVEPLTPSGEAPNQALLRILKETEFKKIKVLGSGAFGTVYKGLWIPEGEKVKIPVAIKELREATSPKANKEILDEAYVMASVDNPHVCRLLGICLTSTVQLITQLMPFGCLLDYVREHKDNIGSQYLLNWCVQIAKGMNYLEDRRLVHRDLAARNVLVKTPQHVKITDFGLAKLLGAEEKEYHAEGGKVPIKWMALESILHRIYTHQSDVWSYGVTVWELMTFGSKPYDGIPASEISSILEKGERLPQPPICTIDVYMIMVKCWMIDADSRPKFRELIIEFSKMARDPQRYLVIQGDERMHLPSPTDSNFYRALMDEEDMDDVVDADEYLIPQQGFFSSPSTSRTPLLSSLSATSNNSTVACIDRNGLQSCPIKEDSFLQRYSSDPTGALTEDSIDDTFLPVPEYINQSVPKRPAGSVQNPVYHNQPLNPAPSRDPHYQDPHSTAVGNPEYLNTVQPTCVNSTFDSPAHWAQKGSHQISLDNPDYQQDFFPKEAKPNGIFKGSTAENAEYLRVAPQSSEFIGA
Neurogenic locus notch homolog protein 3 (Homo sapiens), sequence (Q9UM47 whole entry, looked up): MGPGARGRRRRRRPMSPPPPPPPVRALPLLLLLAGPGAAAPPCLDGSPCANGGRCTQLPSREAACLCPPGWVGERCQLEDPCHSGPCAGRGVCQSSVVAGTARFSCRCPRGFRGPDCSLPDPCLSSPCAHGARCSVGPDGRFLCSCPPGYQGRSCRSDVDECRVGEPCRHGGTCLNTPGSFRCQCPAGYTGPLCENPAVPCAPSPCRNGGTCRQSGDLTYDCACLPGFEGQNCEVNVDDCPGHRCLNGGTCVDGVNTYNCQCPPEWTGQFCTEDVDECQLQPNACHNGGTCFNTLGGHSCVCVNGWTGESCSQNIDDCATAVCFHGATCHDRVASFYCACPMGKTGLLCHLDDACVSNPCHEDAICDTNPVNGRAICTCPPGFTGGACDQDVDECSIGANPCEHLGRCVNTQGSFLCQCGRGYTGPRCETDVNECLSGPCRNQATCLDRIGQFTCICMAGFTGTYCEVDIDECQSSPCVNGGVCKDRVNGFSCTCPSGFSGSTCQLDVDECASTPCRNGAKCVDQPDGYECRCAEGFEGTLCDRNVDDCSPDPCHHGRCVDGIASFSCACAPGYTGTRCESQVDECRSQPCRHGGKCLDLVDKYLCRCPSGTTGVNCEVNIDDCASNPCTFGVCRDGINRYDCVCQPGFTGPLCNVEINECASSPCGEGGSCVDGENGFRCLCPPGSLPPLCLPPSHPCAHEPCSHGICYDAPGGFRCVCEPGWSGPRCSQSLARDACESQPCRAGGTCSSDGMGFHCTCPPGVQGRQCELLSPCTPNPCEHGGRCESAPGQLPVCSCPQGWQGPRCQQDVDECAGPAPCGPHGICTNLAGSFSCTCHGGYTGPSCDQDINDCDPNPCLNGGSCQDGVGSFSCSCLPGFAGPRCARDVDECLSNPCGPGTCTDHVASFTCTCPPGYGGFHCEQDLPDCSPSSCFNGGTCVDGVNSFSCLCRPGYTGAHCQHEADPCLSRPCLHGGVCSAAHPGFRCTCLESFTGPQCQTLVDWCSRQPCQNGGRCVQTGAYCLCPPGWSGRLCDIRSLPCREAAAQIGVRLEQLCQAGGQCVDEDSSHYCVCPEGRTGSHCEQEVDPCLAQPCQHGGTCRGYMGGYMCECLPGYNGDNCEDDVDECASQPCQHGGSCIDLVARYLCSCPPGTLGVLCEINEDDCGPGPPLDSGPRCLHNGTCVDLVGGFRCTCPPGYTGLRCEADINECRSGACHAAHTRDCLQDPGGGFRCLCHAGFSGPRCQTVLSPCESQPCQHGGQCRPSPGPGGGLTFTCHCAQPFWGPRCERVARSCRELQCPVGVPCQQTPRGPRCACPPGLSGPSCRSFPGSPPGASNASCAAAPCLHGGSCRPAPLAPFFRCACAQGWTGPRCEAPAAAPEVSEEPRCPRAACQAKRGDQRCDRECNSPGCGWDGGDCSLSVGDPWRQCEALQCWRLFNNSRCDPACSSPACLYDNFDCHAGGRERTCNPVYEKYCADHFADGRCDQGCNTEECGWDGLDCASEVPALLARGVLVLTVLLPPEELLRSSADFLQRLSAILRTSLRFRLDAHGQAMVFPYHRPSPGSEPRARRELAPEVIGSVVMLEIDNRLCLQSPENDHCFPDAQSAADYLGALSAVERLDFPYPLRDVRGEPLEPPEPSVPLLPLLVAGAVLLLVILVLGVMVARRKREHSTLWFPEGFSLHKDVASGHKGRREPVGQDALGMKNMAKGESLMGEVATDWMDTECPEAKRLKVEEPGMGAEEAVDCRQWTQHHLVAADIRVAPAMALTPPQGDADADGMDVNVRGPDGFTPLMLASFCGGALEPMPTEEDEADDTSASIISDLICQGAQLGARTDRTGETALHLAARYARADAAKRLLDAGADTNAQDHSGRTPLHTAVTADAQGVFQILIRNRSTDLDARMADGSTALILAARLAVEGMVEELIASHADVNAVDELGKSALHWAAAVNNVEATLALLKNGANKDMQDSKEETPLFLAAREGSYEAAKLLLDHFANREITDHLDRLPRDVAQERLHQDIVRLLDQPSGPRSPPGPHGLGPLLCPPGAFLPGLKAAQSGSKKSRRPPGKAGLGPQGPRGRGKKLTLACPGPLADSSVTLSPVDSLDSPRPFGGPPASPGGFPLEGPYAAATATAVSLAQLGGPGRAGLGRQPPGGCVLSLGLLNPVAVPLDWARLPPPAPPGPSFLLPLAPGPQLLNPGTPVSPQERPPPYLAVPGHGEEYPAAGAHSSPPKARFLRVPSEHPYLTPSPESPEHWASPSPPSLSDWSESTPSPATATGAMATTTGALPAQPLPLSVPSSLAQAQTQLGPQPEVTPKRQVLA
Fibroblast growth factor 10 (Homo sapiens), sequence (O15520 whole entry, looked up): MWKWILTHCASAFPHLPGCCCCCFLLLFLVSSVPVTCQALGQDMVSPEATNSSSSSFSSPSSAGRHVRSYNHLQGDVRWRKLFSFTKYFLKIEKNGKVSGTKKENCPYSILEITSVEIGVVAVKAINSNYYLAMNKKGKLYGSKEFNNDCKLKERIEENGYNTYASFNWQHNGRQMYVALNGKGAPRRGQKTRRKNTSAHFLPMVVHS
Follistatin-related protein 3 (Homo sapiens), sequence (O95633 whole entry, looked up): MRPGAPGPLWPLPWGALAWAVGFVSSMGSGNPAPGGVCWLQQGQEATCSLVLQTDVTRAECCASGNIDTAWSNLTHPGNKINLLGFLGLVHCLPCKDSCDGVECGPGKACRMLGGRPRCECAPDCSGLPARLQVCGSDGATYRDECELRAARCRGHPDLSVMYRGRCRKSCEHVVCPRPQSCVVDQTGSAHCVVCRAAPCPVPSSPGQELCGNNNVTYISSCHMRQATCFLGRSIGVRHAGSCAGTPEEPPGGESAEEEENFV
Torsin-1A-interacting protein 2 (Homo sapiens), sequence (Q8NFQ8 whole entry, looked up): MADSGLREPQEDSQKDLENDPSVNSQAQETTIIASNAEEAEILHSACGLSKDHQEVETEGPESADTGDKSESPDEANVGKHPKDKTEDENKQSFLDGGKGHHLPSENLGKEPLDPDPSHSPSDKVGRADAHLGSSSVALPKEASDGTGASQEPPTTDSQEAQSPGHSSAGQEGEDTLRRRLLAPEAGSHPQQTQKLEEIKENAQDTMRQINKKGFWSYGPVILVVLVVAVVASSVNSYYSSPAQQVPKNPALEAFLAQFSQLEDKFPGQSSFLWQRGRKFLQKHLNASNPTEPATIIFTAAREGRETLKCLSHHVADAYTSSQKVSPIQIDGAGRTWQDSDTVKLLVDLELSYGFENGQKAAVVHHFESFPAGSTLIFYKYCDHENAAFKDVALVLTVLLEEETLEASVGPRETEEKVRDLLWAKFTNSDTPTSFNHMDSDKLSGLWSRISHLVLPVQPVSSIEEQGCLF
Dickkopf-related protein 1 (Homo sapiens), sequence (O94907 whole entry, looked up): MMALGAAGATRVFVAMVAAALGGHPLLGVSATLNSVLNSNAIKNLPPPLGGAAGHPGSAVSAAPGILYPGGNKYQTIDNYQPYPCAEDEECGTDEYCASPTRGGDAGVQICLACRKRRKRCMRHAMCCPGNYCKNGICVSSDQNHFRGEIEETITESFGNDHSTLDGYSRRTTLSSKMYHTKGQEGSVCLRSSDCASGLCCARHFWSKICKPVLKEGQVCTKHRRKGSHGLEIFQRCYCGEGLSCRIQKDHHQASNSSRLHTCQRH

For the molecule `COCC(=C=CC[C@H](O)c1ccc(OCCO)cc1)C[C@H](O)c1ccccn1`, the composite z-score is 0.546 in [1]; 1.38 in experiment [5]; -0.0216 in experiment [7]; 0.0559 in [8]; -0.457 in experiment [9]; -0.235 in [10]. For the same molecule, the composite z-score is 0.338 in experiment [11]; -0.169 in experiment [12]; -0.201 in experiment [13]; -0.198 in experiment [15]; 0.208 in [16]; -0.829 in [17]. In addition, the composite z-score in experiment [18] is -0.293; in experiment [19], -0.326; in experiment [20], 0.403. Further, the z-score was 0.725 (inactive) in [2]; -1.05 (inactive) in [3]; -0.352 (inactive) in experiment [4]; 1.06 (inactive) in [6]; 0.0572 (inactive) in experiment [14].

With `COCCCNC(=O)[C@@H]1c2ccccc2C(=O)N(CC23CC4CC(CC(C4)C2)C3)[C@H]1c1ccc(CO)cc1`, the composite z-score in experiment [1] was found to be 1.49; in experiment [5] it was 1.56; in experiment [7], 0.242; in experiment [8] it was 0.39; in [9] it was 0.588; in experiment [10], 0.135. Moreover, the composite z-score worked out at 0.0881 in [11]; 0.884 in experiment [12]; 0.97 in experiment [13]; 0.37 in [15]; 0.623 in [16]; 0.215 in experiment [17]. Moreover, the results for the composite z-score in experiment [18], in experiment [19] and in experiment [20] were 0.296, 0.427 and 0.911, respectively. In addition, the z-score in experiment [2] is 0.4 (inactive); in experiment [3], -1.02 (inactive); in [4], 0.182 (inactive); in experiment [6] it was -0.494 (inactive); in experiment [14], -1.1 (inactive).

For `CCOC(=O)C[C@H]1[C@H](OC(=O)c2ccccc2-c2ccccc2)[C@@H](NC(=O)C2CCCCC2)c2cc(OCCCO)ccc2N1C(=O)c1ccccc1`, the composite z-score in experiment [1] was 0.884; in experiment [5] it was 0.928; in experiment [7], -0.0498; in [8] it was 0.203; in experiment [9] it was 0.352; in experiment [10], 0.232. For the same molecule, the composite z-score in [11] was 0.253; in experiment [12], -0.116; in experiment [13] it was -0.489; in experiment [15], 1.43; in [16], 0.524; in experiment [17], 0.797. Besides, the figures for the composite z-score in [18], in experiment [19] and in experiment [20] were 0.437, 0.436 and 0.16, respectively. Further, the z-score in experiment [2] was 1.2 (inactive); in [3], 0.543 (inactive); in experiment [4], 1 (inactive); in [6] it was 2.19 (inactive); in experiment [14] it was -1.02 (inactive).

In the case of `C=C(CCCC)C(=O)CC[C@@H](OC(C)=O)c1ccccc1OCCO`, the composite z-score was 0.0077 in experiment [1]; -0.325 in experiment [5]; -0.214 in experiment [7]; -0.61 in experiment [8]; -0.524 in experiment [9]; -0.232 in experiment [10]. Besides, the composite z-score in experiment [11] is 1.34; in [12], -0.283; in experiment [13], -0.16; in experiment [15], -0.675; in [16] it was -1.31; in experiment [17], -1.36. In addition, the values for the composite z-score in experiment [18], in [19] and in experiment [20] were -1.06, -0.376 and 0.857, respectively. The z-score in [2] was -0.837 (inactive); in experiment [3] it was -18.7 (active); in [4], -1.57 (inactive); in [6] it was 0.682 (inactive); in experiment [14], 0.419 (inactive).

Turning to `COCCOC(=O)N1C(=O)[C@@]2(c3cc(C#CCC(C(=O)OC)C(=O)OC)ccc31)[C@H](C(=O)N1CCN(c3ncccn3)CC1)[C@H]1C(=O)O[C@H](c3ccccc3)[C@H](c3ccccc3)N1[C@@H]2c1ccc(O)cc1`, the composite z-score in [1] was 1.54; in experiment [5], 2.23; in [7], -0.0288; in experiment [8] it was 0.414; in [9] it was 1.17; in experiment [10] it was -0.0675. In addition, the composite z-score came out at 1.25 in [11]; 0.2 in experiment [12]; 0.733 in experiment [13]; 0.589 in experiment [15]; 0.845 in experiment [16]; 0.279 in experiment [17]. For the same molecule, the composite z-score in experiment [18] came to 0.698; in [19] it was 0.0392; in experiment [20] it was 0.283. Further, the z-score is -0.256 (inactive) in experiment [2]; -1.38 (inactive) in [3]; 0.921 (inactive) in experiment [4]; 3.19 (inactive) in [6]; -1.15 (inactive) in experiment [14].

Take `C[C@@H]1CC[C@H]2C(=O)N3CCC[C@H]3C(=O)N2[C@H]1c1ccc(Br)cc1`: the composite z-score in [1] was -0.455; in [5], 0.178; in [7], -0.207; in experiment [8] it was 0.49; in experiment [9], -0.383; in experiment [10] it was -0.166. For the same molecule, the composite z-score is 0.654 in experiment [11]; -0.178 in experiment [12]; -0.439 in experiment [13]; 0.125 in experiment [15]; 0.267 in experiment [16]; 0.0436 in experiment [17]. For the same molecule, the composite z-score in [18] came to 0.0529; in [19], 0.526; in experiment [20] it was 0.38. Further, the z-score was 0.233 (inactive) in [2]; -0.228 (inactive) in [3]; -0.0146 (inactive) in experiment [4]; 0.784 (inactive) in experiment [6]; -0.931 (inactive) in experiment [14].

As to `CC(C)[Si](OCC[C@H]1O[C@]2(C(=O)N(Cc3ccccc3)c3ccccc32)[C@@H](C)[C@@H]1[Si](C)(C)O)(C(C)C)C(C)C`, the composite z-score in experiment [1] is 0.489; in [5], 0.414; in [7], -0.149; in experiment [8] it was -0.139; in [9], -0.0636; in [10], -0.109. Also, the composite z-score was 0.54 in [11]; -0.0907 in experiment [12]; -0.0768 in experiment [13]; -0.189 in experiment [15]; -0.922 in [16]; -0.102 in experiment [17]. In addition, the composite z-score in [18] was -0.0398; in [19] it was 0.0477; in experiment [20], 0.438. The z-score in experiment [2] was 1.11 (inactive); in [3], -0.259 (inactive); in experiment [4] it was 1.24 (inactive); in experiment [6] it was 1.05 (inactive); in experiment [14] it was 0.467 (inactive).

Consider `C=CCNC(=O)[C@H]1[C@@H]2C(=O)O[C@@H](c3ccccc3)[C@@H](c3ccccc3)N2[C@@H](c2ccc(O)cc2)[C@]12C(=O)Nc1ccc(C#CCNC(N)=O)cc12`, for which the composite z-score in [1] is 0.0982; in experiment [5], 1.87; in experiment [7], -0.282; in experiment [8], -0.643; in experiment [9] it was -1.01; in experiment [10], -0.216. The composite z-score in experiment [11] is 1.5; in experiment [12], 0.24; in experiment [13], 0.262; in [15], -0.327; in experiment [16], -0.304; in [17] it was -0.856. The composite z-score was -1.03 in experiment [18], -0.351 in experiment [19] and 0.323 in [20]. Also, the z-score in experiment [2] is -0.396 (inactive); in [3], -0.37 (inactive); in experiment [4], 0.402 (inactive); in [6], 2.18 (inactive); in experiment [14], -0.335 (inactive).

`C=CCC(OC(C)=O)[C@@H]1[C@@H](N(Cc2ccc(-c3cccc(C(F)(F)F)c3)o2)C(=O)Cc2ccc(F)cc2)c2cc(OCCCO)ccc2N1C(=O)c1ccc(-c2ccccc2)cc1` (stereo not given in full): the composite z-score in experiment [1] is -0.621; in [5] it was 0.239; in experiment [7], -0.166; in [8], -0.325; in experiment [9], -0.362; in [10], -0.238. Also, the composite z-score was 0.18 in experiment [11]; -0.0567 in experiment [12]; 0.494 in experiment [13]; -0.204 in experiment [15]; -0.847 in experiment [16]; -0.736 in [17]. Moreover, the composite z-score is -0.198 in experiment [18], -0.0679 in experiment [19] and 1.32 in experiment [20]. Besides, the z-score was -0.182 (inactive) in [2]; -0.258 (inactive) in [3]; -0.507 (inactive) in experiment [4]; -1.33 (inactive) in experiment [6]; -0.291 (inactive) in experiment [14].
